Compound activity from PubChem BioAssay.
m5-HT2A agonist: activates the mouse 5-HT2A serotonin receptor. 0.66% of 360,000 active. activation, % at 7.6 µM. P35363. CHO-K1 mHTR2A beta-arrestin complementation, luminescence; percent of 30 µM serotonin response;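 active = activation above a run cutoff, the mean activation of all tested compounds plus 3 SD, cut at about 14% in these data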
NTR1 ag: activates human neurotensin receptor 1; NTR1-U2OS beta-arrestin-GFP spot imaging, agonist mode; activation, % at 20 µM; 0.17% of 330,000 active;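 active = activation at or above 40% of the spot to cytoplasm intensity ratio, with at least 20 cells analyzed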
Granule exo inh: blocks lytic granule exocytosis | TALL-104 LAMP-1 surface exposure, flow cytometry; cells stimulated with thapsigargin and PMA | inhibition, % at 10 µM | 0.66% of 360,000 active;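 active = inhibition above about 55%, limit read from the data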
ABHD5 PLIN5 PPI: inhibitors of human ABHD5-perilipin-5 interaction. Split G. princeps luciferase complementation, luminescence, 4 h. inhibition, % at 4 µM. 0.78% of 360,000 active;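 active = inhibition above the mean inhibition across every tested compound plus 3 SD, cut at about 22% in these data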
Beta2AR agonist: activates human beta-2 adrenergic receptor causing internalization. Am2.2-beta2AR cells, FAP receptor internalization, flow cytometry. P07550. 0.43% of 340,000 active. response, % (test concentration not listed);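 active = response above a set limit, near 3 SD of response in nonfluorescent compounds, cut at about 42% in these data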
Target sequence (P07550 whole entry, looked up): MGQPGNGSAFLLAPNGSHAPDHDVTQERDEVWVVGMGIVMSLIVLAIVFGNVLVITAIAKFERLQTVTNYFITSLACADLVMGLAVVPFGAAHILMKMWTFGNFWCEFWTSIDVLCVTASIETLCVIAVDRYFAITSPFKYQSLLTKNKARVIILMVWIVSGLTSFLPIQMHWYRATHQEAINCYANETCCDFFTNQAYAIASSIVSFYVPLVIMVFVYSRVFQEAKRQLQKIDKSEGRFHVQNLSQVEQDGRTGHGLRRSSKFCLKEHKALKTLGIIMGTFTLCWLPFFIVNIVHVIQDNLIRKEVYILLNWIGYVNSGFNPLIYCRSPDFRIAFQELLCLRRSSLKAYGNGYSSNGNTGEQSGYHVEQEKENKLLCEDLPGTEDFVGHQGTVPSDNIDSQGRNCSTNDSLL
Each line names hits and unclear results; the compound was inactive in the other large screens. Sampled rows, rich in hits. Any-hit rate of the full collection: about 2.3%.

O=C1S/C(=C\c2ccc(N3CCOCC3)o2)C(=O)N1Cc1c(F)cccc1Cl	Granule exo inh 88
Nc1ccc(S(=O)(=O)c2cc(O)c3ccccc3c2O)cc1	Granule exo inh 88 (no result: NTR1 ag)
Cc1cc(C)cc(N(CCC#N)C(=O)CSc2nc3ccccc3c(=O)[nH]2)c1	none
CC12CC3OC3CC1CCC1C2CCC2(C)C1CCC21OCCO1 (stereo not drawn)	Beta2AR agonist 76 (no result: NTR1 ag)
COc1cc2c(cc1NC(=O)CN1C(=O)NC3(CCc4ccccc43)C1=O)oc1ccccc12 (stereo not drawn)	ABHD5 PLIN5 PPI 35
COc1ccc([N+](=O)[O-])c(S(=O)(=O)c2ccccc2)n1	ABHD5 PLIN5 PPI 53, Beta2AR agonist 51
COc1ccc(C2c3ccc4ccccc4c3Oc3ncn(CCCO)c(=N)c32)cc1 (stereo not drawn)	Granule exo inh 65
O=C(O)C1CCCN(S(=O)(=O)c2ccccc2)C1 (stereo not drawn)	none
COc1ccc(-n2nc(C#N)c(Cl)cc2=O)cc1	Beta2AR agonist 90
Cc1c(N=C2C=CC(=O)c3ccccc32)c(=O)n(-c2ccccc2)n1C	Granule exo inh 95, Beta2AR agonist 44 (no result: NTR1 ag)
CCOC(=O)C1=C(C)NC(C)=C(C(=O)OCC)C1c1ccccc1/C=C/C(=O)OC(C)(C)C	NTR1 ag 47 (no result: m5-HT2A agonist, Granule exo inh, ABHD5 PLIN5 PPI, Beta2AR agonist)
CCOC(=O)C1CCN(Cc2cccc(Oc3ccccc3)c2)CC1	none
C#CCOCCOCCOCCNc1nc(N2CCN(C(=O)CCCCCCCCCCNC(=O)[C@H]([C@@H](C)CC)n3cc(CCCCCN)nn3)CC2)nc(N2CCN(C(=O)CCCCCCCCCCNC(=O)[C@H](CO)n3cc(CCCCCN)nn3)CC2)n1	ABHD5 PLIN5 PPI 39
Cc1cc(C)n(-c2ccc(C)c(Cl)c2)n1	none
CC1=NNC(=O)/C1=C\c1cn(-c2ccccc2)nc1-c1ccc(F)cc1	Granule exo inh 66, Beta2AR agonist 108 (no result: NTR1 ag)
COCCN(C(=O)COC(=O)C(c1ccccc1)c1ccccc1)c1c(N)n(Cc2ccccc2)c(=O)[nH]c1=O	none
CN1C(=O)c2ccccc2Sc2ccc(NC(=O)NC3CC3)cc21	ABHD5 PLIN5 PPI 25
CN(C)CCCNC(=O)C[C@H]1C[C@H](C(=O)N2CCCCC2)[C@@]2(CCc3ccccc3)c3[nH]c4cc(-c5ccco5)ccc4c3CCN2C1=O	ABHD5 PLIN5 PPI 22
CCOc1ccc(NS(=O)(=O)c2c(C)nc3sc(CC)nn3c2=O)cc1	none
CCOC(=O)CNC(=S)N(CCCN1CCCCCC1)Cc1cccs1	none
C#CCOCCOCCOCCNc1nc(N2CCN(C(=O)CCCCCCCCCCNC(=O)[C@H]([C@@H](C)CC)n3cc(CCCCCN)nn3)CC2)nc(N2CCN(C(=O)CCCCCCCCCCNC(=O)[C@H]([C@@H](C)CC)n3cc(CCCCN=C(N)N)nn3)CC2)n1	m5-HT2A agonist 16, ABHD5 PLIN5 PPI 59
C#CCOCCOCCOCCNc1nc(N2CCN(C(=O)CCCCCCCCCCNC(=O)[C@H]([C@@H](C)CC)n3cc(CCCCN=C(N)N)nn3)CC2)nc(N2CCN(C(=O)CCCCCCCCCCNC(=O)[C@H](CO)n3cc(CCCCCN)nn3)CC2)n1	ABHD5 PLIN5 PPI 47, Beta2AR agonist 52
COc1ccc(CN(C)C[C@H]2OCCCC[C@H](C)Oc3ccc(NC(=O)CCC(F)(F)F)cc3C(=O)N([C@@H](C)CO)C[C@@H]2C)cc1	none (no result: NTR1 ag, Beta2AR agonist)
C#CCOCCOCCOCCNc1nc(N2CCN(C(=O)[C@H](CCCCN)n3cc([C@@H](N)CO)nn3)CC2)nc(N2CCN(C(=O)[C@H](Cc3ccc(O)cc3)n3cc([C@@H](N)CC(C)C)nn3)CC2)n1	Granule exo inh 68
O=C(CNC(=O)c1ccc(Br)o1)NCC1CCCCC1	none
CC[C@H](C)[C@@H](C(=O)NCCCCCCCCCCC(=O)N1CCN(C(=O)OC(C)(C)C)CC1)n1cc(CCCCN=C(NC(=O)OC(C)(C)C)NC(=O)OC(C)(C)C)nn1	NTR1 ag 63 (no result: m5-HT2A agonist, Granule exo inh, ABHD5 PLIN5 PPI, Beta2AR agonist)
COc1ccc([N+](=O)[O-])c(S(=O)(=O)c2ccc(Cl)cc2)n1	ABHD5 PLIN5 PPI 39
COc1ccc(CNC(=O)C[C@H]2C[C@H](C(=O)N3CCCCC3)[C@@]3(CCc4ccccc4)c4[nH]c5cc(-c6ccco6)ccc5c4CCN3C2=O)cc1OC	ABHD5 PLIN5 PPI 45
COc1ccc(OC)c(S(=O)(=O)N2CCCC(C(=O)NCc3ccccn3)C2)c1 (stereo not drawn)	none
C#CCOCCOCCOCCNc1nc(N2CCN(C(=O)CCCCCCCCCCNC(=O)Cn3cc(CCCCCN)nn3)CC2)nc(N2CCN(C(=O)CCCCCCCCCCNC(=O)[C@H]([C@@H](C)CC)n3cc(CCCCN=C(N)N)nn3)CC2)n1	ABHD5 PLIN5 PPI 58
C[C@]12CC[C@@H]3c4ccc(OC(=O)c5ccccc5)cc4CC[C@H]3[C@@H]1CC[C@@H]2O	Granule exo inh 60
O=C(NC(c1ccc(F)cc1)c1ccc2ccccc2n1)C1CCN(CCOc2ccc(Cl)cc2)CC1 (stereo not drawn)	none (no result: NTR1 ag, Beta2AR agonist)
CCOC(=O)c1ccc(N2C(=O)C=CC2=O)cc1	Granule exo inh 105
CS(=O)(=O)c1cnc(-c2ccccc2)nc1Sc1ccc(F)cc1	none
C#CCOCCOCCOCCNc1nc(N2CCOCC2)nc(N2CCN(C(=O)CCCCCCCCCCNC(=O)[C@@H]([C@H](C)CC)n3cc(CCCCCN)nn3)CC2)n1	ABHD5 PLIN5 PPI 27
CC(=O)c1c(C)[nH]c(C(=O)COC(=O)Cc2ccccc2F)c1C	Beta2AR agonist 59
O=Cc1ccc2noc(-c3ccc(F)cc3)c2c1	Beta2AR agonist 46
Cc1c(NC(=O)C(Sc2ccccc2)c2ccccc2)cccc1[N+](=O)[O-] (stereo not drawn)	Granule exo inh 59
CCCOc1ccc(/C=C/c2[nH]c(=O)[nH]c(=O)c2[N+](=O)[O-])cc1OCC	none
COc1ccccc1CNC(=O)CN(CCc1ccccc1)S(C)(=O)=O	none
COc1ccc(C(=O)c2coc3c2C(=O)C(=O)c2ccccc2-3)cc1	Granule exo inh 98
O=C(/C=C/c1ccccc1)CCN1CCCCC1	ABHD5 PLIN5 PPI 23, Beta2AR agonist 44 (no result: NTR1 ag)
CC/C(=C\C1CCCCC1)C(NP(=O)(c1ccccc1)c1ccccc1)c1ccccc1 (stereo not drawn)	Granule exo inh 59
CCOc1ccccc1NC(=O)c1nc(S(=O)(=O)Cc2cccc(C)c2)ncc1Cl	none
O=c1ccsn1Cc1ccccc1	Granule exo inh 95, ABHD5 PLIN5 PPI 82
COc1ccc(CN2CCN(c3ccccn3)CC2)c(OC)c1C	none
CCOC(=O)c1ccc(NC(=O)COc2ccccc2CNCCc2ccccc2)cc1	Granule exo inh 69
O=C(O)CCCC(=O)NCc1c(Cl)cccc1Sc1ccc(Cl)cc1	none
Cc1nn(CC(=O)NCCCc2ccccc2)c(C)c1[N+](=O)[O-]	none
CSc1ccc(CN2CCc3c([nH]c4ccccc34)C2)cc1	none
CCCCn1c(SCC(=O)N2CCCC2)nnc1-c1ccccc1	none
O=C(NNC(=O)c1ccc(Oc2ccc(C3SCCS3)cc2)o1)c1ccc(Cl)cc1	none
Cc1noc(C)c1C(=O)OC(C)C(=O)Nc1ccc(S(=O)(=O)NC(C)C)cc1 (stereo not drawn)	none
